Assay results as given in PubChem BioAssay (NCI).
Compounds without any hit were thinned out: in the full panel of roughly 83,000, 20% have a hit.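 Negative percent growth values reflect cell death: -40 means 40% of the cells present at the start died, and -100 means all died.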 Unmarked numbers belong to inactive results. Active and inactive are the calls of the source.

system: A549/ATCC NSCLC; test: NCI-60 one-dose screen, 48 h (100 = growth as untreated, 0 = no growth, -100 = all killed); settings: 10 µM unless noted
Experimental: Growth inhibition of the A549/ATCC human Non-Small Cell Lung tumor cell line is measured as a screen for anti-cancer activity. Cells are grown in 96 well plates and exposed to the test compound for 48 hours. Compounds are tested at a single concentration, which is 10^-5 M for most compounds. The reported endpoint is percent growth (GI% or GIPRCNT), where numbers from 0 - 100% represent growth inhibition, and numbers from -100% - 0 represent cell death. For example, a value of 40 represents 60% growth inhibition. A value of 0 means no net growth occurred over the course of the experiment. A value of -40 indicates 40% of cells at the beginning of the experiment died by the end of the experiment. A value of -100 means all cells are dead at the end of the experiment.
NCI-60 Human Tumor Cell Lines Screen was performed using the standard one-dose NCI protocol, which is described in more detail at https://dtp.cancer.gov/discovery_development/nci-60/default.htm.
Compounds with GIPRCNT values below 10 were considered active. Activity score was based on GIPRCNT using the following formula: […]
Score is 0 for GIPRCNT values of 100 or above, 50 for GIPRCNT values of 0, and 100 for GIPRCNT values of -100.

| SMILES | growth |
| --- | --- |
| CN(C)c1ccc(C(C#N)(c2ccccc2)c2ccc(N(C)C)cc2)cc1 | 49.9% |
| NC(=S)N/N=C\c1nccc2c(C(F)(F)F)cccc12 | 3.44% (active) |
| CC1=CC(=O)C=CC1(C)C(Cl)(Cl)Cl (stereo not given) | 68.4% |
| N#C/C(=N\Nc1ccc(Cl)cc1)C(=O)C1CC1 | 40.9% |
| O=C1C=CC(=O)N1c1cccc2c1CCCC2 | 104% |
| COC1CC(C)C(OC)c2cc(O)cc(c2O)NC(=O)/C(C)=C/C=C\C(C)C(OC(N)=O)/C(C)=C\C(C)C1OC (stereo not given) | 13.3% |
| O=[N+]([O-])c1cc(-c2ccccc2)c(O)c([N+](=O)[O-])c1 | 86.8% |
| S=C=Nc1ccc(N2CCOCC2)cc1 | 89.8% |
| CCOC(=O)NC(/C=C/c1ccccc1)NC(=O)OCC | 95.7% |
| Cc1ccc(NC2=CC(=O)C(=O)c3ccccc32)cc1 | -36.5% (active) |
| NC(=Nc1nc(-c2ccccn2)cc2ccccc12)c1ccccn1 | -54.2% (active) |
| CCOC(=O)C1(C)CCCC1N (stereo not given) | 110% |
| CCC(=O)c1cc([N+](=O)[O-])c(Br)s1 | 105% |
| CCCCCC/C=C1\CCC(CN2CCCC2)C1=O (stereo not given) | 93% |
| O=[N+]([O-])/C(=C/c1ccccc1)c1ccccc1 | 101% |
| CCc1cnc2ccccc2c1/C=C/c1ccc(N(C)C)cc1 | 33% |
| C/C(=N\NC(=S)N1CC2CCC(CC2)C1)c1ccccn1 | 5.42% (active) |
| CCCCCCCCCCCC1=NCCCN1CCCC | 97.6% |
| CCC(C)C(N)C(=O)NC(CC(N)=O)C(=O)NC(CC(C)C)C(=O)NC(CCCCN)C(=O)NC(C)C(=O)NC(CC(C)C)C(=O)NC(C)C(=O)NC(C)C(=O)NC(CC(C)C)C(=O)NC(C)C(=O)NC(CCCCN)C(=O)NC(CCCCN)C(=O)NC(C(=O)NC(CC(C)C)C(N)=O)C(C)CC (stereo not given) | 90.3% |
| CCCCCCCCCCCCCCCCCC1=NCCCN1CCO | 94.7% |

| SMILES | growth |
| --- | --- |
| Oc1ccc(Cl)cc1Cc1cc(Cl)ccc1O | 61% |
| N#CC(I)CS(=O)(=O)c1ccccc1 (stereo not given) | 93.3% |
| CCCC[n+]1c(/C=C\c2c(OC)cc(OC)cc2OC)ccc2ccccc21 | -22.9% (active) |
| CC1=CC(=NC(=O)CBr)C=C/C1=N\S(=O)(=O)c1ccccc1 | 87% |
| CCOc1ccc(C(C[N+](=O)[O-])Sc2ccccc2N)cc1 (stereo not given) | 62.9% |
| O=C(/C(Cl)=N/O)c1ccc(-c2ccccc2)cc1 | 107% |
| Cc1nc([N+](=O)[O-])c(Sc2nncc(-c3ccccc3)n2)n1C | 95.9% |
| O=C(/C=C/C(Cl)(Cl)Cl)Nc1ccc(Cl)cc1 | 103% |
| Nc1cccc2cccc([N+](=O)[O-])c12 | 106% |
| CCOc1ccc(Nc2nc3c(s2)C(=O)c2ccccc2C3=O)cc1 | 94% |
| O=[N+]([O-])C=C(c1ccccc1)c1ccccc1 | 79.5% |
| CCCCCCCCCCCC[n+]1ccc2ccccc2c1 | 6.68% (active) |
| O=[N+]([O-])c1ccc(N2CCN(Cc3ccccc3)CC2)c2c1no[n+]2[O-] | -40.2% (active) |
| Cc1ccc(Nc2ccc(O)c3c2C(=O)c2c(O)ccc(Nc4ccc(C)cc4)c2C3=O)cc1 | 99.1% |
| NC(CS/C(Cl)=C/Cl)C(=O)O (stereo not given) | -52.9% (active) |
| COc1cc([C@@H]2c3cc4c(cc3[C@H](OC3OC5COC(c6ccccc6)OC5C(O)C3O)[C@H]3COC(=O)[C@H]23)OCO4)cc(OC)c1OC (stereo not given in full) | 64.8% |
| O=C(NNc1ccccc1)OCc1ccccc1 | 70.7% |
| COc1ccc2nc3cc([N+](=O)[O-])ccc3c(NNc3ccccc3)c2c1 | 95.2% |
| CN1CCC(c2ccccc2)(c2ccccc2)C(=O)C1 | 79.7% |
| CN(Cc1ccccc1)c1ccc(SC#N)cc1 | 92% |
